# Screens as filed in PubChem BioAssay.
# Luc counter: blocks Kinase-Glo luciferase, a counter-screen artifact; Kinase-Glo luciferase, ATP luminescence, 8 min; Potency, µM (top dose mostly 38.3 µM), actives largely listed as inhibitors; actives 0.28% (n = 200,000); AID 1379; also: nearly all actives have a fitted effect of over 60% in size
#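 Compound is pinned into ATP-containing buffer (10 uM ATP, imidazole pH 7.2, 7 mM MgCl2). Kinase-Glo luciferase reagent is then added. Light output is recorded following an 8-min room-temperature incubation.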
# FLuc counter: inhibits or activates purified firefly luciferase, miR-21 counter-screen. purified FLuc, Km substrates, luminescence inhibition. Potency, µM (titrated, usually from 57.5 µM), hits mostly inhibitors. actives 6.9% (n = 360,000). AID 588342; also: nearly all actives have a fitted effect of over 55% in size
# Target sequence (P08659 whole entry, looked up): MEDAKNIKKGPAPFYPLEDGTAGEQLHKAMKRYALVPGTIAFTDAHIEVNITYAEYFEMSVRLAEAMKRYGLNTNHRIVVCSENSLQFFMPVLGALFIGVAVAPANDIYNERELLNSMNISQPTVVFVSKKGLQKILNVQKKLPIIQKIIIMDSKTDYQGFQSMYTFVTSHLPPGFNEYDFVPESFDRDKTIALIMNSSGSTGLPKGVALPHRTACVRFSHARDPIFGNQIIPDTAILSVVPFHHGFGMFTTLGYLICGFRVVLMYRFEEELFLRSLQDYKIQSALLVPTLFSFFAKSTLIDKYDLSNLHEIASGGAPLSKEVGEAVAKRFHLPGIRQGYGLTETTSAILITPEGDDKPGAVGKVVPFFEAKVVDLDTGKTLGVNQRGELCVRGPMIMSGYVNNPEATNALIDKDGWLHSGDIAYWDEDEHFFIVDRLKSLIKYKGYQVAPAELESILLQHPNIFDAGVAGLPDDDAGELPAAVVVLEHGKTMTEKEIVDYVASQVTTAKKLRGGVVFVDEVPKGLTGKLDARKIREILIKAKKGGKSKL
#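 Purified P. pyralis luciferase, 10 nM final, with Km-level 10 uM D-luciferin and 10 uM ATP in 50 mM Tris acetate pH 7.5, 10 mM Mg acetate, 0.01% Tween-20, 0.05% BSA; 6-point qHTS titration about 60 µM downward; luminescence read.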
# SMN2 splice enh: enhancers of SMN2 splice variant expression; AID 1458; HEK293 SMN2-luciferase splicing reporter, luminescence, 30-36 h; Potency, µM (highest dose often 46.1 µM), most hits filed as activators; actives 2.8% (n = 210,000); also: nearly all actives have a fitted effect of over 55% in size
#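 qHTS luciferase splicing reporter: luminescence rises when SMN2 exon 7 is included in transfected HEK293 cells. Compound exposure lasted 30-36 h at 37C, with 4.5 mM final sodium butyrate as control, followed by a ONE-Glo read.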
# NPC1 promoter act: activators of NPC1 promoter; Huh7 NPC1 promoter luciferase reporter, 24 h; Potency, µM (series often up to 9.22 µM), usual class: activators; actives 2.4% (n = 320,000); AID 485313; also: nearly all actives have a fitted effect of over 60% in size
#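 Stable NPC1-promoter luciferase Huh7 line; cpd (DMSO) 24 h, 37 °C, 5% CO2; Amplite luciferase reagent 10 min RT; luminescence readout. qHTS format.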
# ELG1 genotoxic: induces genotoxicity in HEK293T cells with luciferase-tagged ELG1; HEK293T ELG1-luciferase reporter, luminescence, 16 h; Potency, µM (doses to about 46 µM), usual class: activators; actives 1.3% (n = 330,000); also: nearly all actives have a fitted effect of over 60% in size
#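 Screening used a luciferase reporter fused to human ELG1 in HEK293T cells. Luminescence was read on a CCD plate imager after 16 hr exposure and 30 min ONE-Glo incubation.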
# Rab9 prom act: Rab9 promoter activation; Huh7 Rab9 promoter-luciferase reporter, luminescence, 24 h; Potency, µM (series often up to 9.22 µM), actives largely listed as activators; actives 2.8% (n = 320,000); AID 485297; also: nearly all actives have a fitted effect of over 60% in size
#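 Steps: seed 1500 Huh7 Rab9-luc cells per well, rest 2 h at 37 °C; add compound in DMSO; incubate 24 h; add luciferase reagent, 10 min ambient; read luminescence.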
# Hits are given with their value; . = inactive; ? = inconclusive; / = not tested or not shown; [ ] = another dose, or the depositor's remark. The list is not random: actives were taken first. Their share in the collection is about 7.3%. Calls follow the shape of the dose curve; as a rule, active = well fitted curve in the direction sought with a large enough effect; inconclusive = small, poorly fitted or top-dose-only effect, or another doubt; inactive = no such curve, though single readings can be large; an effect the other way counts as inactive or inconclusive.
SMILES,Luc counter,FLuc counter,SMN2 splice enh,NPC1 promoter act,ELG1 genotoxic,Rab9 prom act
Cc1ccc(-c2nn3c(=O)cc(CN4CCN(C(=O)Nc5cc(Cl)ccc5C)CC4)nc3s2)cc1,/,.,/,/,/,/
COc1ccc(C(=O)N2CC3(CC(c4cccc(NC(=O)COc5ccc(Cl)cc5)c4)=NO3)C[C@@H]2C(N)=O)cc1 (some centres undefined),/,10.7µM,/,.,.,.
Cc1nc(-c2ccc(Cl)cc2)sc1CCNC(=O)C(=O)Nc1ccc(F)cc1F,/,.,/,/,/,/
CCc1ccc2oc(-c3ccc(C)c(NC(=O)c4cc([N+](=O)[O-])ccc4N4CCOCC4)c3)nc2c1,/,1.7µM,.,/,/,/
CC(=O)NCCCNc1ccc([N+](=O)[O-])cc1,.,19µM,?,.,.,.
COc1ccc(-c2ccc3c(N)c(C(=O)Nc4cccc(C)c4)sc3n2)cc1,/,.,1.8µM,/,/,/
Nc1nccnc1C(=O)N/N=C/c1ccco1,/,13µM,/,.,.,?
CSc1nc2sc3c(c2c(=S)[nH]1)CC(C)(C)OC3,/,19µM,/,.,.,.
CCC(C(=O)NCCc1ccc(OC)c(OC)c1)n1nc(C)c2sc3ccccc3c2c1=O (centres undefined),/,19µM,/,/,/,/
CCS(=O)(=O)N1CCc2cc(C(=O)Nc3ccc(OC)cc3OC)ccc21,/,.,/,/,/,/
CS(=O)(=O)C1=NSC2=NC(=O)/C(=C\c3cccn3-c3ccc(Cl)cc3)C(=N)N21,.,.,.,.,.,.
Cc1cc(/C=N/NC(=O)CC2(C)OCCO2)c(C)n1-c1cc(Cl)cc(Cl)c1,.,.,.,.,.,.
CN(Cc1c(F)cccc1Cl)C(=O)CNC(=O)c1cccs1,/,?,/,4µM,?,?
COCCNC(=O)C1(CC(C)C)C=CCN1C(C)=O (centres undefined),.,/,.,/,/,/
Cc1oc(-c2ccc(-c3ccccc3)cc2)nc1CN(C)C1CCOC1 (centres undefined),.,9.53µM,/,?,?,?
COc1cc(OC)c(OC)cc1/C=C1\Oc2cc(OS(C)(=O)=O)ccc2C1=O,/,.,/,.,.,.
Cc1cccc(-n2ncc3c(NC4CCCCC4)ncnc32)c1,.,1.51µM,?,4.47µM,?,2µM
Cc1ccc(/C=[N+](\[O-])c2ccc(N(C)C)cc2)c2nsnc12,.,1.3µM,10µM,?,.,1.1µM
COc1cccc(/C=C2/SC(=S)N(CC(=O)NNC(=O)c3ccccc3OC)C2=O)c1,/,13µM,/,.,.,.
O=C(N/N=C/c1cccc([N+](=O)[O-])c1)c1cccs1,.,8.5µM,13µM,?,?,?
CCC(NC(=O)c1cc(COc2ccc(F)cc2Cl)on1)c1ccncc1 (centres undefined),/,21µM,/,.,.,.
O=c1oc2ccc(Br)cc2cc1-c1csc(-c2ccccc2)n1,/,.,/,/,/,/
O=C(Nc1nc(-c2ccccn2)cs1)c1ccc([N+](=O)[O-])o1,/,?,/,.,.,.
COc1ccc(-n2c(-c3ccccc3F)nc3c(cnn3-c3ccc(C)cc3)c2=O)cc1,/,.,.,/,/,/
Cc1cccn2cc(CNc3ccccc3)nc12,.,?,22µM,?,21µM,?
SMILES,Luc counter,FLuc counter,SMN2 splice enh,NPC1 promoter act,ELG1 genotoxic,Rab9 prom act
CCOc1ccc(CSC(=N)N)cc1Cl,/,.,/,.,.,.
O=C(NCc1cccnc1)c1nn(-c2ccccc2F)nc1CO,/,.,.,/,/,/
COCCCNC(=O)c1sc2nc(C)c(C(=O)Nc3ccc(C)cc3C)c(-c3ccc(Br)cc3)c2c1N,/,.,.,/,/,/
Cc1cc(NC(=O)c2cccs2)no1,/,?,/,.,.,.
Cc1cc(C(=O)Nc2ccc(N3CCCCC3)cc2)no1,/,1.35µM,/,0.316µM,?,0.282µM
Cc1ccc(C2NC(=O)NC3=C2CCc2ccccc23)cc1 (centres undefined),.,3.01µM,.,?,?,.
O=C(Nc1cc2c(cc1Cl)OCCCO2)c1ccc(F)cc1,.,12µM,7.9µM,?,?,2.8µM
Cc1ccc(NC(=O)CCc2c(C)nn(-c3ccc(N4CCOCC4)nn3)c2C)cc1C,/,?,/,.,.,.
O=C(O)CCC(=O)Nc1ccccc1C(=O)NCCc1ccccc1,.,19µM,?,?,?,?
COc1ccc(C(=O)Nc2ccccc2C(=O)N2CCCCCC2)cc1,/,.,/,?,.,.
Cc1cc(NC(=O)COC(=O)COc2ccc3c4c(c(=O)oc3c2)CCC4)no1,.,.,.,.,.,.
O=C(Nc1ncc(Cc2cccc(Cl)c2)s1)C1CCCO1 (centres undefined),.,19µM,.,?,.,?
O=C(Nc1cccc(/C=C/c2ccccn2)c1)c1cc(Cl)ccn1,/,19µM,/,?,?,2.82µM
CCc1nc2ccccc2[nH]1,.,.,.,.,.,.
Cc1nc2nc(-c3ccc(Cl)cc3)cn2nc1C,?,1.1µM,0.71µM,?,?,0.35µM
COCCCNc1nc2c(-c3cccc(Br)c3)nnn2c2ccccc12,/,.,.,/,/,/
O=C(Nc1ccc2nn(-c3ccccc3)nc2c1)c1cccs1,.,.[2.3 µM],?,?,?,3.5µM
Cc1ccc(Cl)cc1N1CCN(C(=O)c2ccc(C)c(-n3c(C)nc4cccnc43)c2)CC1,/,.,/,/,/,/
COc1c(C)cc(S(=O)(=O)Nc2cccc(-c3ccc(N4CCOCC4)nn3)c2)c(C)c1C,/,15µM,/,/,/,/
O=C(Nc1nccs1)C1Cc2ccccc2CN1S(=O)(=O)c1ccc(F)cc1 (centres undefined),.,24µM,11µM,?,?,?
COC(=O)Cc1ccc(NC(=O)c2ccccc2Br)cc1,.,17µM,.,.,.,.
COc1ccc(/C=C2\SC(=S)N(CCC(=O)NCCCn3ccnc3)C2=O)cc1,/,19µM,/,.,.,.
S=C(Nc1ccc(Cl)c(Cl)c1)NC1CCCCC1,.,?,?,.,.,.
CCn1c(=NC(=O)c2cccc(N3C(=O)CCC3=O)c2)sc2c(C)ccc(OC)c21,/,?,/,.,.,.
COc1ccc(CN=C2Nc3ccccc3CS2)cc1,.,2.69µM,3.55µM,1µM,?,1.58µM
CCCCNC(=S)NNC(=O)c1csc(C(C)C)c1,.,.,.,.,.,?
O=C(COc1ccc(F)cc1)OCc1cc(=O)n2nc(C3CC3)sc2n1,/,.,/,/,/,/
CCOc1ccc(C(=O)c2cn(CC(=O)Nc3cc(OC)cc(OC)c3)c3ccc(F)cc3c2=O)cc1,/,.,.,/,/,/
CN(Cc1ccccc1)c1ccc2cc(S(=O)(=O)N3CCCCC3)ccc2n1,/,.,/,/,/,/
CCCSc1nc2c([nH]c3ccccc32)c(=O)n1C,/,.,/,/,/,/
